In PubChem BioAssay (EPA / NIEHS) one finds outcome and AC50 data, which are given here for 40 compounds.

The structures appear in SMILES notation. The source made the active and inactive calls. The calls were made as follows: active = hit-call score of the fitted dose curve at least 0.9, where 1 is the maximum; inactive = score below 0.9.

Broadly, the AC50 is the midpoint of the concentration-response curve, whichever way the signal moves.

Read-out in the assay: Monokine induced gamma interferon (MIG), CXCL9 (gene 4283)
The assay can be described thus: BSK_hDFCGF_MIG: BioMAP Diversity Plus: hDFCGF Assay for Monokine induced gamma interferon (MIG) Biomarker Activity (AID 2283063). The following applies: primary human foreskin fibroblasts; actives raise or lower the signal. On the procedure: BSK_hDFCGF is a cell-based, multiplexed-readout assay that uses foreskin fibroblast, a human skin primary cell, with measurements taken at 24 hours after chemical dosing in a 96-well plate.BSK_hDFCGF_MIG is an assay component measured in the BSK_hDFCGF assay. It measures MIG antibody related to regulation of gene expression using ELISA technology.Data from the assay component BSK_hDFCGF_MIG was analyzed into 1 assay endpoint. This assay endpoint, BSK_hDFCGF_MIG, was analyzed with bidirectional fitting relative to DMSO as the negative control and baseline of activity. Using a type of binding reporter, gain or loss-of-signal activity can be used to understand changes in the signaling as they relate to the gene CXCL9. Furthermore, this assay endpoint can be referred to as a primary readout, because this assay has produced multiple assay endpoints where this one serves a signaling function. To generalize the intended target to other relatable targets, this assay endpoint is annotated to the cytokine intended target family, where the subfamily is chemotactic factor.
The levels of cell surface (or secreted, indicated by the prefix "s") biomarker endpoints were measured by ELISA. Overt cytotoxicity to cells in confluent adherent cultures (all systems other than the BT system) was assessed by measuring total protein levels using sulforhodamine B (SRB) staining in parallel cultures at the time of biomarker measurements, indicated as SRB endpoints. For proliferation assays for adherent cell types, individual cell types are cultured at sub-confluence and relative cell numbers quantified by SRB staining at time points optimized for each system (48 h: 3C and CASM3C systems; 72 h: BT and HDF3CGF systems; 96 h: SAg system). SRB was performed by staining cells with 0.1% SRB after fixation with 10% TCA and reading wells at 560 nm.Viability and proliferation of PBMC (T cells) was quantified by Alamar Blue reduction for the SAg and BT systems. For PBMC viability (referred to as PBMC Cytotoxicity within the assay endpoint names), cells were plated (75,000/well in a 96-well plate) and then chemical samples added for 1 h before addition of activators, SEB and TSST-1 (20 ng/mL final concentration each). Cells were incubated for 90 h. Then, Alamar Blue (20 uL/well) (Invitrogen, Cat DAL1100) was added for 6 h, and the plates were read with a fluorescence microplate reader at 546/580 nm (excitation/emission). For PBMC proliferation, cells were plated and activated as above but incubated for only 16 h prior to addition of Alamar Blue. Plates were read after 6 h.
For `CCCCC(CC)COC(=O)CCCCC(=O)OCc1ccccc1` (stereo not given), the result was inactive. For `CCCCCCC(=O)O`, the outcome was inactive.

With `O=c1c(-c2ccc(O)cc2)coc2cc(O)ccc12`, the outcome was inactive. For `CCC(=C(c1ccc(O)cc1)c1ccc(OCCN(C)C)cc1)c1ccccc1`, the AC50 is 13.7 µM (active). Regarding `CCOC(=O)CC(O)(CC(=O)OCC)C(=O)OCC`, the result was inactive. On the same count and under the same terms, then `CCCCCCCC(=O)O`, with “inactive”; and `CC(C)CCCCCCOC(=O)CCCCC(=O)OCCCCCCC(C)C`, with “inactive”. On to `CC[C@H](c1ccc(O)cc1)[C@@H](CC)c1ccc(O)cc1`, for which the AC50 was 30.6 µM (active).

As to `O=C(OCCOCCOC(=O)c1ccccc1)c1ccccc1`, the outcome was inactive. Take `CC(C)(C)c1cccc(C(C)(C)C)c1O`: the AC50 was 34.9 µM (active). On to `COc1ccc([N+](=O)[O-])cc1N`, for which the result was inactive.

As to `CCCCCCCCC(=O)O`, the outcome was inactive. Same read-out and setting: then `CC(=O)CC(C)(C)O`, with “inactive”; and `CCc1ccc(CCOc2ccc(CC3SC(=O)NC3=O)cc2)nc1` (stereo not given), with “inactive”. On the same count and under the same terms, the value for `c1ccc2c(c1)Cc1ccccc1-2` was “inactive”.

For the compound `CCCCCCCCCCCCN1CCCC1=O`, the AC50 was 39 µM (active). `Cc1cc(C)c(O)c(C)c1`: the outcome was inactive. For the compound `CN1CCN(c2ccccc2/C=C2\SCCN(c3ccc(Cl)c(Cl)c3)C2=O)CC1`, the AC50 was 39 µM (active). Turning to `CC[C@H](C)[C@@H](C(=O)O)n1sc2ccccc2c1=O`, the outcome was inactive. On the same count and under the same terms, then `NCC(F)(F)C(F)(F)C(F)(F)C(F)(F)C(F)(F)C(F)(F)C(F)(F)F`, with “inactive”; and `C#C[C@]1(O)CC[C@H]2[C@@H]3CCC4=CC(=O)CC[C@@H]4[C@H]3CC[C@@]21C`, with “inactive”.

As to `CCN(CC)CCNc1ccc(CNC=O)c2sc3ccc(OC)cc3c(=O)c12`, the AC50 was 34.2 µM (active).

On to `c1ccc2cc3c(ccc4ccccc43)cc2c1`, for which the result was inactive.

As for `ClC1=C(Cl)C(Cl)(Cl)C(Cl)=C1Cl`, the AC50 is 13.6 µM (active).

For `Nc1cccc2c(N)cccc12`, the AC50 is 16.3 µM (active).

As to `Oc1cccc(O)c1`, the result was inactive. Same read-out and setting: the value for `C[C@@H]1C[C@H]2[C@@H]3CCC4=CC(=O)C=C[C@]4(C)[C@@]3(F)[C@@H](O)C[C@]2(C)[C@@]1(O)C(=O)COP(=O)(O)O` was “inactive”. Consider `CC1=C(/C=C/C(C)=C/C=C/C(C)=C/C(=O)O)C(C)(C)CCC1`, for which the AC50 was 31.8 µM (active).

In the case of `CC(C)(C)CC(C)(C)c1ccc(O)c(-n2nc3ccccc3n2)c1`, the AC50 is 7.74 µM (active). The same measure, in the same setting: the value for `FC(F)(I)C(F)(F)C(F)(F)C(F)(F)C(F)(F)C(F)(F)I` was 6.07 µM (active) [middle of 5 runs]. Turning to `CCCCCCCCOC(=O)CCCCCCCCC(=O)OCCCCCCCC`, the outcome was inactive. For the compound `CC(C)(C)c1cc(C(C)(C)C)c(O)c(C(C)(C)C)c1`, the AC50 is 33.5 µM (active). For the compound `NC(=O)N1C(=O)C(C(=O)c2cc(Cl)cs2)c2cc(F)c(Cl)cc21` (stereo not given), the AC50 is 12.7 µM (active). `N#C[C@@H]1CC(F)(F)CN1C(=O)CNC1CC2CCC(C1)N2c1ncccn1` (stereo not given in full): the result was inactive. In the case of `Cc1cc(CCN2CCN(c3nsc4ccccc34)CC2)cc2c1NC(=O)CC2(C)C`, the AC50 was 10.9 µM (active). With `C=C(C)C(=O)OCCC(F)(F)C(F)(F)C(F)(F)C(F)(F)C(F)(F)C(F)(F)F`, the outcome was inactive. On the same count and under the same terms, then `CCCOC(=O)c1ccc(O)cc1`, with “inactive”; and `CCCCOCCO`, with “inactive”; and `O=C(O)c1ccccc1C(c1ccc(O)cc1)c1ccc(O)cc1`, with “inactive”. Consider `CCc1nn(C2CCCCC2)c2cc(C3(C#N)CCC(C(=O)O)CC3)ccc12` (stereo not given), for which the AC50 was 20 µM (active).
